AmpC detergent = AmpC beta-lactamase inhibition with detergent present | Potency, µM (top dose mostly 114 µM), for inactives: top-dose activity change, negative = inhibition, actives largely listed as inhibitors | AmpC hydrolysis of nitrocefin, absorbance 480 nm, 0.01% Triton | P00811 | hit rate 0.041% among 370,000;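 note: 0% = no-compound wells and -100% = no-enzyme wells; nearly all actives have a fitted effect of over 25% in size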
Target sequence (P00811 whole entry, looked up): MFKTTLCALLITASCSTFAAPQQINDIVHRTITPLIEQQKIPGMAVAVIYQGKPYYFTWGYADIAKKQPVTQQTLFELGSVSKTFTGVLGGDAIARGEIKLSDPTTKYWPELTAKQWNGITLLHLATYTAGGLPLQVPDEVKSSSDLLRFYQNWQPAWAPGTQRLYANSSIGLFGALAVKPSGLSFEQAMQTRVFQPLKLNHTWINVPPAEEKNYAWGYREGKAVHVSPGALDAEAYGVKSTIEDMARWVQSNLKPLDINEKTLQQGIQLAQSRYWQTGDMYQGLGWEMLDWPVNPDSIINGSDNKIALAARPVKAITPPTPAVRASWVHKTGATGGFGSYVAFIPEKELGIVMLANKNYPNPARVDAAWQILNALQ
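AmpC (5.3 nM in the dispensed reagent) in 20 mM phosphate pH 7.0 with 0.01% (detergent screen) or 0.0001% Triton X-100 was preincubated with compounds for 15 min at room temperature. Nitrocefin was then added from an 800 uM solution, and hydrolysis was followed at 480 nm.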
AmpC no deterg = inhibitors of E. coli AmpC beta-lactamase without detergent | hit rate 0.52% among 330,000 | AmpC nitrocefin hydrolysis, absorbance 480 nm, 0.0001% Triton | Potency, µM (doses to about 57.1 µM), without a hit: at the highest dose activity change, negative = inhibition, usual class: inhibitors;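 note: plate controls were no compound for no effect and no enzyme for full effect; nearly all actives have a fitted effect of over 20% in size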
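AmpC (5.3 nM in the dispensed reagent) in 20 mM phosphate pH 7.0 with 0.01% (detergent screen) or 0.0001% Triton X-100 was preincubated with compounds for 15 min at room temperature. Nitrocefin was then added from an 800 uM solution, and hydrolysis was followed at 480 nm.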
Sm TGR inh = blocks Schistosoma mansoni thioredoxin glutathione reductase | Q962Y6 | purified TGR, DTNB reduction, TNB absorbance 405 nm | Potency, µM (titrated, usually from 114 µM), inactives show top-dose activity change, negative = inhibition, most hits filed as inhibitors | hit rate 3% among 360,000 | AID 485364; note: nearly all actives have a fitted effect of over 60% in size
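TGR 20 nM + NADPH 100 uM (dispensed conc.), cpd preinc 15 min RT; start with NADPH (500 uM addition) then DTNB (15 mM addition). Kinetic TNB absorbance, 405 nm filter. Four-parameter Hill fit across titration.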
* = called active by the depositor; [ ] = another dose, or the depositor's remark. An excerpt weighted towards active compounds, which were near 3.3% of everything screened. Calls come from the whole dose curve; as a rule, active = well fitted curve in the direction sought with a large enough effect; inconclusive = small, poorly fitted or top-dose-only effect, or another doubt; inactive = no such curve, though single readings can be large; an effect the other way counts as inactive or inconclusive. Unless noted, % is set by controls: 0 for no effect and ±100 for the full control effect; potency is the fitted concentration of half-maximal effect.

For COc1ccc(C2Nc3ccccc3C(=O)N2C2CCCCC2)cc1 (stereo not given) the results were AmpC detergent -6%, AmpC no deterg -49% and Sm TGR inh -1%.
`O=C(COC(=O)CCc1ccc(S(=O)(=O)N2CCOCC2)cc1)NC1CCCC1` gave AmpC detergent -1%, AmpC no deterg -5% and Sm TGR inh -9%.
Screening CC(=O)N1CCN(c2nc(-c3ccco3)c3c(c2C#N)CC(C)(C)SC3)CC1 returned AmpC detergent 1%, AmpC no deterg 162% and Sm TGR inh 11µM*.
`Cc1ccc(OCC(=O)NNC(=O)c2ccco2)c(C)c1` gave AmpC detergent 1%, AmpC no deterg -15% and Sm TGR inh -5%.
Screening COCC1CCN(Cc2c(C(=O)N3CCc4ccccc4C3)nc3ccc(Cl)cn23)C1 (stereo not given) returned AmpC detergent 3%, AmpC no deterg 79% and Sm TGR inh 20µM*.
Screening COc1ccccc1CNC(=O)c1cc2c(=O)n(Cc3cccs3)ccc2nc1C returned AmpC detergent -1% and Sm TGR inh -11%.
O=C(NCCCN1CCOCC1)c1ccc2c(c1)N(Cc1ccccc1F)C(=O)c1ccccc1S2=O (stereo not given) was read as AmpC detergent 4%, AmpC no deterg 145% and Sm TGR inh 0%.
CC(=O)Nc1ccc(S(=O)(=O)NCc2ccncc2)cc1 was read as AmpC detergent 1%, AmpC no deterg 0% and Sm TGR inh 5%[57.1 µM].
For CCC(C)NC(=O)Cn1c(=O)n(-c2ccc(Cl)c(Cl)c2)c(=O)c2c(C)c(C(=O)N(CC)CC)sc21 (stereo not given) the results were AmpC detergent 2% and Sm TGR inh 1%.
`CCC(C(=O)NCc1ccco1)N(C(=O)CNS(=O)(=O)c1ccc(F)cc1)c1ccccc1F` (stereo not given) gave AmpC detergent inconclusive, AmpC no deterg -4% and Sm TGR inh 45µM*.
Screening COCCn1c(C)cc(C(=O)COC(=O)c2ccc(Cl)c(S(N)(=O)=O)c2)c1C returned AmpC detergent -20%, AmpC no deterg -20% and Sm TGR inh -1%.
Screening O=C(O)/C=C/C(O)c1ccc(Cl)cc1 (stereo not given) returned AmpC detergent inconclusive, AmpC no deterg -18% and Sm TGR inh 25µM*.
Oc1c(Br)cc(/C=N/n2c(-c3ccccc3)n[nH]c2=S)c(O)c1Br was read as AmpC detergent inconclusive, AmpC no deterg -19% and Sm TGR inh -59%.
Screening COc1ccc(C(c2c(O)cc(C)n(Cc3ccco3)c2=O)N2CCN(c3ccccc3)CC2)cc1 (stereo not given) returned AmpC detergent 8% and Sm TGR inh 3.2µM*.
Cc1ccc(CNC(=O)C2CC(c3cc(C(F)(F)F)cc(C(F)(F)F)c3)=NO2)o1 (stereo not given) was read as AmpC detergent -1%, AmpC no deterg 83% and Sm TGR inh 18µM*.
Cc1cc(C)n2nc(S(=O)(=O)NC(C)(C)C)nc2n1 was read as AmpC detergent 0%, AmpC no deterg 4% and Sm TGR inh 7%.
COc1ccc(S(=O)(=O)N2CCOCC2)cc1NC(=O)COc1ccc(C)cc1 was read as AmpC no deterg 77%.
`Cc1ccc(SCc2cc(=O)[nH]c(/N=C(\N)Nc3ccccc3Sc3ccccc3)n2)cc1` gave AmpC detergent inconclusive, AmpC no deterg -22% and Sm TGR inh 1%.
O=C1NCCN2CCCC12 (stereo not given) was read as AmpC detergent -11%, AmpC no deterg -30% and Sm TGR inh 25µM*.
Screening NS(=O)(=O)c1cccc(NC(=O)Nc2ccc(Cl)cc2)c1 returned AmpC detergent -5%, AmpC no deterg 14µM* and Sm TGR inh -20%.
For COc1ccc2c(c1O)-c1c(OC)c(OC)cc3c1[C@H](C2)N(C)CC3 the results were AmpC detergent inconclusive, AmpC no deterg -25% and Sm TGR inh -10%.
`COc1ccc(N2Cc3cccc(C(=O)Nc4ccc(C)c(C)c4)c3C2=O)cc1` gave AmpC detergent -11% and Sm TGR inh -1%.
For O=C(CCc1c[nH]c2ccccc12)N[C@@H](Cc1c[nH]c2ccc(O)cc12)C(=O)O the results were AmpC detergent -9%, AmpC no deterg -16% and Sm TGR inh 2%.
Screening CC(=O)c1c(C)n(C)c2ccc(OC(=O)c3ccc([N+](=O)[O-])cc3)cc12 returned AmpC detergent -4%, AmpC no deterg 5% and Sm TGR inh 0%.
Screening CCCCN(CCCC)CCCNC(=O)c1ccc2nc(N3CCCCC3)sc2c1 returned AmpC detergent 10% and Sm TGR inh 28µM*.
Screening CC1=CC(c2ccc(Cl)cc2)n2nc(NC(=O)c3ccccc3)nc2N1 (stereo not given) returned AmpC detergent 4%, AmpC no deterg -7% and Sm TGR inh 45µM*.
`COc1ccc(Cl)cc1NC(=O)COc1ccc(S(=O)(=O)N2CCOCC2)cc1C` gave AmpC detergent 28µM*, AmpC no deterg -19% and Sm TGR inh 8%.
`C=CCN(CC=C)c1cnn(-c2nc3ccccc3[nH]2)c(=O)c1Cl` gave AmpC detergent 0%, AmpC no deterg 1% and Sm TGR inh -7%.
CCC(CO)NC(=O)C1C=C2c3cccc4[nH]cc(c34)CC2N(C)C1 (stereo not given) was read as AmpC detergent -8%, AmpC no deterg 6% and Sm TGR inh -20%.
`O=C(NNC(=O)c1nn(-c2ccc(F)cc2)ccc1=O)c1ccc(C(F)(F)F)cc1` gave AmpC detergent -5%, AmpC no deterg -5% and Sm TGR inh 1%.
`N#Cc1cc2c([nH]c1=S)CCCC2` gave AmpC detergent inconclusive, AmpC no deterg -14% and Sm TGR inh 0%.
Screening COc1cc(OC)c(OC)cc1CNCc1ccc2c(c1)OCO2 returned AmpC detergent -2%, AmpC no deterg 4% and Sm TGR inh 45µM*.
`COc1cc(/C=N/n2c(-c3ccccc3)n[nH]c2=S)ccc1O` gave AmpC detergent 13%, AmpC no deterg -50% and Sm TGR inh 4%.
O=CN/N=C/c1c(O)ccc2ccccc12 was read as AmpC detergent 0%, AmpC no deterg -32% and Sm TGR inh 0%.
For COc1ccc(C(=O)CSc2nnc(-c3ccccc3)o2)cc1 the results were AmpC detergent -11%, AmpC no deterg -3% and Sm TGR inh -9%.
COc1ccc(C=C2C=C(C(C)(C)C)C(=O)C(C(C)(C)C)=C2)cc1OC was read as AmpC detergent -12%, AmpC no deterg 65% and Sm TGR inh 4.5µM*.
For CC(C)Sc1ncc(Cl)c(C(=O)Nc2ccc(S(=O)(=O)N(C)c3ccccc3)cc2)n1 the results were AmpC detergent 1% and Sm TGR inh -10%.
CCOc1ccc(C(C)=O)cc1COC(=O)C1=COCCO1 was read as AmpC detergent inconclusive, AmpC no deterg 11% and Sm TGR inh 28µM*.
COc1cccc(NC(=O)Cn2cc(C(=O)C3CC3)c3ccccc32)c1 was read as AmpC detergent inconclusive, AmpC no deterg 28µM* and Sm TGR inh 0%.
For COc1ccc(N2CN=C3SCC(=O)N3C2)cc1 the results were AmpC detergent 2%, AmpC no deterg -14% and Sm TGR inh -32%.
`O=C1CC(Nc2ccc(N3CCOCC3)cc2)C(=O)N1c1cccc(C(F)(F)F)c1` (stereo not given) gave AmpC detergent 6%, AmpC no deterg -10% and Sm TGR inh 28µM*.
`CC(=O)Nc1nc2n(n1)C(c1ccc(Cl)cc1)C=C(C)N2` (stereo not given) gave AmpC detergent 4%, AmpC no deterg -17% and Sm TGR inh 14µM*.

Screening data deposited in PubChem by National Center for Advancing Translational Sciences (NCATS).
